Reference: ChEMBL document CHEMBL1961873, “Compounds: GSK PKIS; Assays: Nanosyn kinase panel” (2012)

Key:
[1] = target: RAC-alpha serine/threonine-protein kinase (Homo sapiens) (UniProt P31749); conditions: at 0.1 µM
[2] = target: RAC-alpha serine/threonine-protein kinase (Homo sapiens) (UniProt P31749); conditions: at 1 µM
[3] = target: RAC-beta serine/threonine-protein kinase (Homo sapiens) (UniProt P31751); conditions: at 0.1 µM
[4] = target: RAC-beta serine/threonine-protein kinase (Homo sapiens) (UniProt P31751); conditions: at 1 µM
[5] = target: RAC-gamma serine/threonine-protein kinase (Homo sapiens) (UniProt Q9Y243); conditions: at 0.1 µM
Sequence of RAC-gamma serine/threonine-protein kinase (Homo sapiens) (Q9Y243 whole entry): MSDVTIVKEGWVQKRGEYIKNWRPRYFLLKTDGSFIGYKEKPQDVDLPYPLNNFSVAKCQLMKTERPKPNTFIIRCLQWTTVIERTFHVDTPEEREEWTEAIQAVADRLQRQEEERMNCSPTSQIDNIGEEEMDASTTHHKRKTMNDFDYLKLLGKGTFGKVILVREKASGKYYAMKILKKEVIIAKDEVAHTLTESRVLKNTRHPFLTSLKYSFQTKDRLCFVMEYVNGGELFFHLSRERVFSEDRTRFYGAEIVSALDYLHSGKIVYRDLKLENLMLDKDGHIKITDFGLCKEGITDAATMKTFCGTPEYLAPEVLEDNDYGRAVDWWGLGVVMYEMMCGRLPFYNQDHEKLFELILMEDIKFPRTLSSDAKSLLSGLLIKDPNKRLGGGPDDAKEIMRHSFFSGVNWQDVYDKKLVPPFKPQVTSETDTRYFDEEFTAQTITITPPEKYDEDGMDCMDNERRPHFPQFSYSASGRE

[6] = target: RAC-gamma serine/threonine-protein kinase (Homo sapiens) (UniProt Q9Y243); conditions: at 1 µM
[7] = target: G protein-coupled receptor kinase 6 (Homo sapiens) (UniProt P43250); conditions: at 0.1 µM
Sequence of G protein-coupled receptor kinase 6 (Homo sapiens) (P43250 whole entry, looked up): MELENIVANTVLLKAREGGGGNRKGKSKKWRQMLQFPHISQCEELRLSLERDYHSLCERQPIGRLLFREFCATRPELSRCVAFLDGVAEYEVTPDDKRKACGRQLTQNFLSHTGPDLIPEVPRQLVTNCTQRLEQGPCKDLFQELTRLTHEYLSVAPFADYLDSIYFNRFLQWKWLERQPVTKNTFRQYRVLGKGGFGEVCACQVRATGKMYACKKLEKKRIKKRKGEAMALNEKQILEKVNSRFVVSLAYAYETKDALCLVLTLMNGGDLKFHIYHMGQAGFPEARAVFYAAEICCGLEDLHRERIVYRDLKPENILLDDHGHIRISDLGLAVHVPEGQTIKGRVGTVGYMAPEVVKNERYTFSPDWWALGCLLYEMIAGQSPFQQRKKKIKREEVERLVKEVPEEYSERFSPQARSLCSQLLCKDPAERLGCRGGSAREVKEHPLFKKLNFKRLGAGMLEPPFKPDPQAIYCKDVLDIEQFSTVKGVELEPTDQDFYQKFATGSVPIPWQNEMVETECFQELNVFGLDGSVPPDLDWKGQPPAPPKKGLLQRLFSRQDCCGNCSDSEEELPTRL

[8] = target: G protein-coupled receptor kinase 6 (Homo sapiens) (UniProt P43250); conditions: at 1 µM
[9] = target: T1, Rhodopsin kinase GRK7 (Homo sapiens) (UniProt Q8WTQ7); conditions: at 0.1 µM
T1 sequence (whole entry): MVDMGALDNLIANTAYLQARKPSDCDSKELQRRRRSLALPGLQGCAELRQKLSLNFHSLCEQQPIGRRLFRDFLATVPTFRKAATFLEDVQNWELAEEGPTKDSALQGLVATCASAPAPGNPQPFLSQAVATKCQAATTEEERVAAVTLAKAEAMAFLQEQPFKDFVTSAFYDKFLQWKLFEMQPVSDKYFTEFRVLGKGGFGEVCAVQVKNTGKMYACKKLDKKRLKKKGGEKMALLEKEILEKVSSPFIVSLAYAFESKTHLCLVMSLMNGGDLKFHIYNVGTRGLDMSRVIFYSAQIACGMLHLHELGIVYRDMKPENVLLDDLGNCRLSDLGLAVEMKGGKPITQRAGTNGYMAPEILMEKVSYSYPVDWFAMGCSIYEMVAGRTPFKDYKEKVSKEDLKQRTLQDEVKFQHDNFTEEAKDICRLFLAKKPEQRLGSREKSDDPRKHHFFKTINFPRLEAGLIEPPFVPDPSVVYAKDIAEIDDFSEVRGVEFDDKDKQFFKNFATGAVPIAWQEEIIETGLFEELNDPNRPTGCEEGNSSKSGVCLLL

[10] = target: T1, Rhodopsin kinase GRK7 (Homo sapiens); conditions: at 1 µM
[11] = target: Serine/threonine-protein kinase MRCK alpha (Homo sapiens) (UniProt Q5VT25); conditions: at 0.1 µM
Sequence of Serine/threonine-protein kinase MRCK alpha (Homo sapiens) (Q5VT25 whole entry): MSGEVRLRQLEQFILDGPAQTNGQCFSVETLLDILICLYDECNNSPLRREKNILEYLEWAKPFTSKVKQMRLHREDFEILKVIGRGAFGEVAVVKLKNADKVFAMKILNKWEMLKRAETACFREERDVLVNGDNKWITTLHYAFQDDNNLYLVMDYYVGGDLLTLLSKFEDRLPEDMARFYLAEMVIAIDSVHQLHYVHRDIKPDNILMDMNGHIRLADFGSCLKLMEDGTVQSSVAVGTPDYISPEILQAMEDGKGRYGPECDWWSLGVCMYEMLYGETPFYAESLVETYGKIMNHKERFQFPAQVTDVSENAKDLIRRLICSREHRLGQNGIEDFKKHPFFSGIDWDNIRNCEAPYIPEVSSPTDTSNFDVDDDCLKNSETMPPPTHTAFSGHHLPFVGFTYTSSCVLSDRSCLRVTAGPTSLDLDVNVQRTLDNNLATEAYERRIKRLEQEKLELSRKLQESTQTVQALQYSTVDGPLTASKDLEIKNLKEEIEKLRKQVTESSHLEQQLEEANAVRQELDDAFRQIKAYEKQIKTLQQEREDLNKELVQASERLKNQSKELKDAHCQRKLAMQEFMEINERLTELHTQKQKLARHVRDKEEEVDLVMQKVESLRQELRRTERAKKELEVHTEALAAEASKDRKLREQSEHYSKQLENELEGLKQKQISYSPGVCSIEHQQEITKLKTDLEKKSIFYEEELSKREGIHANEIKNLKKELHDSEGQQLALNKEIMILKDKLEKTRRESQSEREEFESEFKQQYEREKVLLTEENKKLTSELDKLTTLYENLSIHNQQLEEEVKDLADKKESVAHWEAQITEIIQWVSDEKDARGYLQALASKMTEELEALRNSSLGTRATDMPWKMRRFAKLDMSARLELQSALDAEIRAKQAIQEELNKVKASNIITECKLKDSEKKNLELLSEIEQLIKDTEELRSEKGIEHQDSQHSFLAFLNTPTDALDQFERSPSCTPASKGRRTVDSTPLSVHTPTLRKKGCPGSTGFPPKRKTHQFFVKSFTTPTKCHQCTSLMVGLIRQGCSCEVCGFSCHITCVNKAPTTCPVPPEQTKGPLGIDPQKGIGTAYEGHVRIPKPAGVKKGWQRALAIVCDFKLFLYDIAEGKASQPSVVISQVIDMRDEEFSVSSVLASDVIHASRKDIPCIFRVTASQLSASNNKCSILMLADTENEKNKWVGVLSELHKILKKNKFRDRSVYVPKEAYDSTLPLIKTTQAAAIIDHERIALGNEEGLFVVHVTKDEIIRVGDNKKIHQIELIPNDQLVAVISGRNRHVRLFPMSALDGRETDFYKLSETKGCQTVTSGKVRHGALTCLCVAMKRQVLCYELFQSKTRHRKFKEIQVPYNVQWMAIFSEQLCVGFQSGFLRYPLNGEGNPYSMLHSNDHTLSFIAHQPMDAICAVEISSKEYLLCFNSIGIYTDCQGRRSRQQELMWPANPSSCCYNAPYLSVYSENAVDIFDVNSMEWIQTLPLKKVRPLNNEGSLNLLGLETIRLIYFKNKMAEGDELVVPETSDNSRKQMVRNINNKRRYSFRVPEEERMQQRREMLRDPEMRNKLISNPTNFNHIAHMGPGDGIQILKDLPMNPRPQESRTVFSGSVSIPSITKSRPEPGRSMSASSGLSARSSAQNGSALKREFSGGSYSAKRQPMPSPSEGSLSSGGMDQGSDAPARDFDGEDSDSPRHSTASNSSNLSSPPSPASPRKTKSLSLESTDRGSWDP

[12] = target: Serine/threonine-protein kinase MRCK alpha (Homo sapiens) (UniProt Q5VT25); conditions: at 1 µM
[13] = target: Serine/threonine-protein kinase MRCK beta (Homo sapiens) (UniProt Q9Y5S2); conditions: at 0.1 µM
[14] = target: Serine/threonine-protein kinase MRCK beta (Homo sapiens) (UniProt Q9Y5S2); conditions: at 1 µM
[15] = target: Ribosomal protein S6 kinase alpha-5 (Homo sapiens) (UniProt O75582); conditions: at 0.1 µM
Sequence of Ribosomal protein S6 kinase alpha-5 (Homo sapiens) (O75582 whole entry, looked up): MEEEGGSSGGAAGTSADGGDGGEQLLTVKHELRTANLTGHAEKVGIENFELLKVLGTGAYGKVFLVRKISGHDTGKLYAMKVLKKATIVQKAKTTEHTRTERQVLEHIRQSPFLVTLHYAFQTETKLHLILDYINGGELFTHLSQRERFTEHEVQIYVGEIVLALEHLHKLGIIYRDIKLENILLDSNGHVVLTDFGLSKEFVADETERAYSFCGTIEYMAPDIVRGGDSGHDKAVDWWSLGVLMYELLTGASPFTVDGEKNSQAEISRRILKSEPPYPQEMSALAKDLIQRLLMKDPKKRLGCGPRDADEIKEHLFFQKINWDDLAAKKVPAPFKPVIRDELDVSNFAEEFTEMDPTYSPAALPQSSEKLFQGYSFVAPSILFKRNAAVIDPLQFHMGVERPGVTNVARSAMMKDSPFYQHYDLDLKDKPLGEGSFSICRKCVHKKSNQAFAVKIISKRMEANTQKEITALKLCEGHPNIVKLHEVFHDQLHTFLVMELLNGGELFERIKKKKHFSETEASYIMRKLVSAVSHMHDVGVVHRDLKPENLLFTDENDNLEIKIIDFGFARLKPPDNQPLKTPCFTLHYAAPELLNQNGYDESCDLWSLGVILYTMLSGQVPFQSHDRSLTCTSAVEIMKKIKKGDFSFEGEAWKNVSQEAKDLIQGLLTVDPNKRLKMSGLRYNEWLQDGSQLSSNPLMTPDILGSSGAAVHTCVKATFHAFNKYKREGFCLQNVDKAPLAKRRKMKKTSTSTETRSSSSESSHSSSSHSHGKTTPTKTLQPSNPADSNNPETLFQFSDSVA

[16] = target: Ribosomal protein S6 kinase alpha-5 (Homo sapiens) (UniProt O75582); conditions: at 1 µM
[17] = target: Ribosomal protein S6 kinase alpha-4 (Homo sapiens) (UniProt O75676); conditions: at 0.1 µM
Sequence of Ribosomal protein S6 kinase alpha-4 (Homo sapiens) (O75676 whole entry, looked up): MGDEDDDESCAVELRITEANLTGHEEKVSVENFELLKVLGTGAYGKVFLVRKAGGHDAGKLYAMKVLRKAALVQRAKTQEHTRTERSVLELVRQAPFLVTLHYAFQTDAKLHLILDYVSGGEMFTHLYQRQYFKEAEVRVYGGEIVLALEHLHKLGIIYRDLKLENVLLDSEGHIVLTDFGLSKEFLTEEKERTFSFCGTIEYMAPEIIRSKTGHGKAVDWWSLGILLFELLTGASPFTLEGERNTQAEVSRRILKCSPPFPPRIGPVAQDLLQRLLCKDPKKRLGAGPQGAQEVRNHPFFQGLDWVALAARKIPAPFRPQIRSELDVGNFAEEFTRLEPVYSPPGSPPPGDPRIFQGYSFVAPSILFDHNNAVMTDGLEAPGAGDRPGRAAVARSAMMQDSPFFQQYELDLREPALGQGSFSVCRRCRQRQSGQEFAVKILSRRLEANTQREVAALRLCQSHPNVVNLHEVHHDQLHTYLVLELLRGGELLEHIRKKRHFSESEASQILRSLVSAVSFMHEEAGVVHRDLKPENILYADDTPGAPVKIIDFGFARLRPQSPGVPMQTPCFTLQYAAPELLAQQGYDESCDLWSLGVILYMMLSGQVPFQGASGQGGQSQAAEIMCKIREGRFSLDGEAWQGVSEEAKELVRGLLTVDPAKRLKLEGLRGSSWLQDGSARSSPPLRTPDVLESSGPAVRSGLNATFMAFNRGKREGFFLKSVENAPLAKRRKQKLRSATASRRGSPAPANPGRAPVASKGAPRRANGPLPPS

[18] = target: Ribosomal protein S6 kinase alpha-4 (Homo sapiens) (UniProt O75676); conditions: at 1 µM
[19] = target: Ribosomal protein S6 kinase beta-1 (Homo sapiens) (UniProt P23443); conditions: at 0.1 µM
[20] = target: Ribosomal protein S6 kinase beta-1 (Homo sapiens) (UniProt P23443); conditions: at 1 µM

Sequence of RAC-alpha serine/threonine-protein kinase (Homo sapiens) (P31749 whole entry): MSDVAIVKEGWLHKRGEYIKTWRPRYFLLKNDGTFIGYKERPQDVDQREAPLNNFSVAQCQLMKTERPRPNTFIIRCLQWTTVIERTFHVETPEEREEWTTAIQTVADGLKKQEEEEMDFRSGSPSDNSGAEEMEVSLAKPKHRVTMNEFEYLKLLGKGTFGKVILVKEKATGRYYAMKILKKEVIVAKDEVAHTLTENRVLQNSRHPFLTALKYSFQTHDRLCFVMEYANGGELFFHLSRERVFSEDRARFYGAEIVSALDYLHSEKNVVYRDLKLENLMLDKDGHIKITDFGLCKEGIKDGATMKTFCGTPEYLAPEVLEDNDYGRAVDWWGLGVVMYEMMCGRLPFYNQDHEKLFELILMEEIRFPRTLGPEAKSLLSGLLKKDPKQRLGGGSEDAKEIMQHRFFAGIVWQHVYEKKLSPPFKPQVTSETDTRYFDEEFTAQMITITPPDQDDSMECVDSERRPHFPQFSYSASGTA

Row | SMILES | inhibition [1] [%] | inhibition [2] [%] | inhibition [3] [%] | inhibition [4] [%] | inhibition [5] [%] | inhibition [6] [%] | inhibition [7] [%] | inhibition [8] [%] | inhibition [9] [%] | inhibition [10] [%] | inhibition [11] [%] | inhibition [12] [%] | inhibition [13] [%] | inhibition [14] [%] | inhibition [15] [%] | inhibition [16] [%] | inhibition [17] [%] | inhibition [18] [%] | inhibition [19] [%] | inhibition [20] [%]
1 | COc1c(C(N)=O)cc(-c2ccc(Cl)cc2)cc1-c1ccc(S(N)(=O)=O)cc1 | 1.15 | 2.28 | 2.77 | 1.74 | 1.8 | 3.15 | 4.42 | 7.23 | 10.6 | 2.21 | 5.11 | 4.98 | -0.26 | 2.36 | 2.38 | 3.81 | 3.65 | 5.79 | 3.07 | 4.29
2 | COc1ccc(Nc2ncc(-c3ccccc3)o2)cc1OC | -0.43 | 0 | -0.16 | 0.11 | -0.29 | 1.24 | -1.81 | -1.23 | -1.93 | 1.56 | 0.45 | 2.02 | 0.74 | 1.74 | 0.37 | 1.73 | 1.03 | 4.59 | 1.51 | 2.28
3 | COc1cc(N2CCN(C(C)C)CC2)ccc1Nc1nc(Nc2cccc3ncccc23)c2cc[nH]c2n1 | -0.64 | -0.94 | -0.9 | -0.32 | 0.92 | 0.55 | -0.14 | -0.02 | -2.45 | 0.29 | -0.06 | 4.44 | 0.85 | 4.14 | 0.1 | 1.16 | 1.01 | 2.7 | 0.36 | 2.23
4 | c1ccc(-c2n[nH]cc2-c2ccnc(-c3ccc(OCCn4ccnc4)cc3)c2)nc1 | -1.55 | 0.14 | -0.98 | 0.73 | -0.34 | 1.01 | 1.73 | 4.13 | -0.12 | 4.02 | -0.22 | -0.54 | 1.02 | 2.11 | -4.46 | -0.29 | 0.76 | 3.98 | 0.32 | 0.33
5 | O=C(O[C@H]1CN[C@H](C#Cc2cc3ncnc(Nc4ccc5c(ccn5Cc5cc(F)ccc5F)c4)c3s2)C1)N1CCOCC1 | 0.34 | 1.4 | 1.89 | 1.81 | 0.84 | 0.51 | 3.43 | 5.16 | 3.33 | 3.94 | -0.29 | -1.5 | 1.19 | 1.68 | -1.77 | -0.4 | 2.95 | 4.34 | 1.82 | 1.74
6 | COc1ccc2ncn(-c3cc(O[C@H](C)c4ccccc4C(F)(F)F)c(C(N)=O)s3)c2c1 | -0.49 | -0.66 | -0.92 | -0.19 | 0.16 | 0.41 | -0.28 | 1.33 | -1.81 | 5.21 | -0.19 | 2.79 | 0.61 | 2.31 | -0.46 | -0.11 | 0.7 | 2.33 | 0.7 | -0.16
7 | CCn1c(-c2nonc2N)nc2cncc(C(=O)NCCNC)c21 | 1.98 | 17.7 | 3.28 | 10.5 | 4.31 | 26.2 | -0.59 | 5.57 | 9.46 | 7.46 | 14.6 | 69.9 | 23.3 | 66.7 | 55.2 | 76.8 | 35.5 | 71.4 | 31.9 | 78.2
8 | CNC(=O)c1sc(-n2cnc3cc(OC)c(OC)cc32)cc1OCc1ccccc1C(F)(F)F | 0.98 | 0.75 | 0.84 | 2.06 | 1.19 | 2 | 0.06 | -0.11 | 4.78 | 3.47 | -1.57 | 2.7 | 0.75 | -0.54 | 1.63 | -0.43 | 3.06 | 2.24 | 1.25 | 0.64
9 | CCN1CCC(C(=O)Nc2n[nH]c3nnc(-c4cccc(F)c4F)cc23)CC1 | -0.41 | -1.03 | -1.1 | -0.35 | -1.17 | 2.44 | -2.23 | 1.97 | 3.51 | -1.02 | -1.78 | 1.74 | 0.8 | -0.36 | -1.22 | -2.44 | 0.41 | 0.26 | -0.22 | -1.27
